Source: PubChem BioAssay
Sampled rows, rich in hits. Any-hit rate of the full collection: about 4.1%.
NALP1 yeast inh = NALP1 inflammasome inhibitors in reconstituted yeast, colorimetric, S. cerevisiae, triplicate retest; S. cerevisiae NALP1/ASC/caspase-1 growth, X-gal OD620, 72 h; hit rate 0.61% among 280,000; inhibition, % at 10 µM; in the data active = inhibition mostly above about 24%, no sharp cut-off; inactive = mostly below about 32%
TIM10 inh = growth inhibitors of isogenic TIM10 control yeast, primary screen, counter-screen for tim10-1 yeast inhibitor project, luminescence, uHTS | S. cerevisiae TIM10 strain growth, BacTiter-Glo luminescence, 24 h | inhibition, % at 10 µM | hit rate 1.4% among 330,000 | AID 463195, 2010;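 active = inhibition of 40% or more at the single tested concentration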;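 note: wild-type TIM10 isogenic control strain grown at permissive 25 °C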
tim10-1 inh = growth inhibitors of tim10-1 mutant yeast, primary screen, luminescence, uHTS | S. cerevisiae tim10-1 ts strain growth, BacTiter-Glo, 24 h | inhibition, % at 20 µM | hit rate 2.2% among 330,000;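 active = inhibition of at least 40%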;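 note: mutant grown at 25 °C; 0% = DMSO wells with yeast and 100% = wells holding no yeast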
NALP3 yeast inh = NALP3 inflammasome inhibitors in reconstituted yeast, primary screen, luminescence, uHTS; Yeast reconstituted NLRP3/ASC/caspase-1, beta-gal luminescence, 24 h; inhibition, % at 10 µM; hit rate 0.39% among 330,000;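 active = inhibition of 50% or more; inactive = inhibition below 50%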;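 note: plate controls were induced DMSO wells for no effect and uninduced yeast grown without galactose for full effect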
tim23-1 inh = growth inhibitors of tim23-1 mutant yeast, primary screen, luminescence, uHTS. S. cerevisiae tim23-1 growth, BacTiter-Glo luminescence, 24 h. inhibition, % at 20 µM. hit rate 1.3% among 330,000. AID 463212, 2010;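 active = growth inhibition of the mutant yeast at or above 50%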;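 note: temperature-sensitive mutant grown at 25 °C; plate controls were DMSO-treated mutant yeast for no effect and medium wells lacking yeast for full effect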
tim10-1 conf = growth inhibitors of tim10-1 mutant yeast, confirmation, single concentration, luminescence, S. cerevisiae | inhibition, % at 20 µM | shares compounds with tim10-1 inh | hit rate 56% among 7,400 | S. cerevisiae tim10-1 ts strain growth, BacTiter-Glo, 24 h;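 active = inhibition of yeast growth at or above a set limit in either of two repeat tests at 20 µM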;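 note: tim10-1 mutant grown at permissive 25 °C to find synthetic lethal compounds; 0% = DMSO yeast wells and 100% = medium wells without yeast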
TIM10 conf = growth inhibitors of wild-type TIM10 yeast, confirmation, counter-screen for tim10-1 synthetic lethality project, single concentration, luminescence, S. cerevisiae | shares compounds with TIM10 inh | S. cerevisiae tim10 strain growth, BacTiter-Glo luminescence, 24 h | inhibition, % at 10 µM | hit rate 63% among 4,600 | AID 463215, 2010;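 active = inhibition of yeast growth at or above a set limit in either of two replicates at 10 µM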;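 note: this counterscreen used the strain with wild-type TIM10; 0% = yeast with DMSO and 100% = medium wells lacking yeast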
The depositor's hits bear a star; . = not tested or not shown.

SMILES | NALP1 yeast inh | TIM10 inh | tim10-1 inh | NALP3 yeast inh | tim23-1 inh | tim10-1 conf | TIM10 conf
Cc1cc(Cl)ccc1C(=O)C1CCCN(C(=O)c2snnc2C)C1 (stereo unspecified) | -11 | -47 | -54 | -1 | -157 | . | .
Cc1ccc(CN(C)C(=O)CN2C(=O)NC(c3ccccc3)(c3ccccc3)C2=O)c(C)c1 | . | 17 | 10 | 18 | 38 | . | .
Cc1nc(N)sc1N=Nc1ccc(Br)cc1 | 52 | 60* | 44* | 28 | 48 | 29* | 58*
CC(OC(=O)c1c[nH]c2ccccc12)C(=O)N1CCCC1 (stereo unspecified) | . | -8 | -5 | 17 | -3 | . | .
O=C(NNC1=C(C(=O)C(F)(F)F)CCC1)c1ccc(Cl)cc1 | -6 | 41* | 53* | 12 | 50 | -16 | 40*
Oc1ccccc1-c1nc(NCC2CCCO2)c2ccccc2n1 (stereo unspecified) | 6 | 61* | 56* | 17 | 31 | 40* | 27
O=C(/C=C/c1ccco1)N1CCN(c2ccccc2)CC1 | 31 | 9 | 14 | 25 | -3 | . | .
O=C(Nc1ccc(Cl)c(S(=O)(=O)N2CCCCC2)c1)c1cccnc1 | . | 16 | 20 | 11 | 11 | . | .
Cc1cccc(C)c1NC(=O)c1ccc([N+](=O)[O-])s1 | 24 | 59* | 66* | -11 | -83 | 54* | 53*
C=CCC(C(=O)NC(C)c1ccccc1)C(=O)NC(C)c1ccccc1 (stereo unspecified) | 15 | 4 | 28 | 30 | 11 | . | .
O=Cc1c(NC2CCCCC2)c2ccccc2[nH]c1=O | 4 | 20 | 25 | -17 | 26 | . | .
N/C(=N\OC(=O)N1CCOCC1)c1ccc(Br)cc1 | -5 | 50* | 60* | 19 | 37 | 61* | 41*
c1ccc(-c2oc3ncnc(NCCCN4CCOCC4)c3c2-c2ccccc2)cc1 | -6 | -23 | 22 | 36 | 13 | . | .
O=C(CNS(=O)(=O)c1ccccc1)Nc1ccc(C(F)(F)F)cc1 | 15 | 16 | 2 | 17 | -2 | . | .
CCN1/C(=C\C(=S)Nc2ccccc2)Sc2ccccc21 | -3 | 50* | 45* | 30 | 40 | 12 | 43*
O=C(/C=C/c1ccco1)NCC1COc2ccccc2O1 (stereo unspecified) | -6 | 9 | 2 | 25 | -3 | . | .
Cc1cc(C(F)F)n2nc(C(=O)Nc3ccc(F)cc3F)nc2n1 | 6 | 5 | -8 | 3 | 8 | . | .
CC12CC3CC(C)(C1)CC(C(=O)NC1=NCCS1)(C3)C2 | -22 | 49* | 46* | 9 | 41 | 28 | 35*
CC1CC(C)CN(S(=O)(=O)N2CCC(C(=O)NCCC3=CCCCC3)CC2)C1 (stereo unspecified) | -2 | 12 | -6 | 19 | 4 | . | .
COc1cccc(NC(=S)NN=C2CCCCCC2)c1 | -12 | 41* | 45* | 19 | 35 | 36* | 31
O=C(CC1SC(=O)N(c2ccccc2)C1=O)Nc1ccccc1 (stereo unspecified) | -14 | 16 | 38 | 5 | 22 | . | .
Cc1cc(N2CCC(C(=O)Nc3ccc(F)cc3)CC2)nc(-c2ccccc2)n1 | 24 | 43* | 49* | 46 | 11 | 30 | -9
COc1ccc(OCC(=O)O/N=C(\N)Cc2ccc(Cl)cc2)cc1 | 1 | 54* | 62* | 28 | 47 | 58* | -40
Cc1nc(NC(=O)/C=C/c2ccccc2)n[nH]1 | 51 | 61* | 60* | 17 | 44 | 59* | 53*
CC1CCC2C(C1)c1sc(=O)[nH]c1SC2(C)C (stereo unspecified) | 37 | 41* | 51* | -23 | 24 | 41* | 41*
SMILES | NALP1 yeast inh | TIM10 inh | tim10-1 inh | NALP3 yeast inh | tim23-1 inh | tim10-1 conf | TIM10 conf
O=C(Cc1cccs1)Nc1nc(-c2ccc(F)cc2F)cs1 | 60 | 52* | 41* | 37 | 41 | 34* | 41*
CN(C)c1ccc(/C=C/C(=O)c2c(O)c3ccccc3oc2=O)cc1 | . | 13 | -2 | 16 | 19 | . | .
O=C1NCCOC(=O)[C@H](Cc2ccc(F)cc2)C/C=C\C[C@H]1CC(=O)N(CCO)Cc1ccccc1 | . | 47* | -6 | 8 | -9 | . | -5
CC(C)CN1C(=O)c2ccc(NC(=O)c3ccccc3F)cc2C1=O | 4 | 14 | -14 | 10 | 3 | . | .
Cc1ccc(/C(N)=N/OC(=O)COc2ccccc2Cl)cc1 | . | 40 | 61* | 26 | 50 | 42* | 43*
O=C(Nc1nnc(CCc2ccccc2)s1)c1ccco1 | -11 | 5 | 14 | 32 | 29 | . | .
CC/C(=N\NC(=S)Nc1cccc(C)c1)c1ccccc1 | -2 | 48* | 60* | 44 | 42 | 39* | 53*
CC[n+]1c(/C=C/c2c[nH]c3ccccc23)ccc2cc(C)ccc21 | -4 | 59* | 67* | 33 | 27 | 70* | 38*
Fc1ccc(-c2nnn3c2nc(NCc2ccccc2)c2ccccc23)cc1 | . | -12 | 0 | -4 | 0 | . | .
Cc1ccc(C2Oc3ccccc3C3=C2C(c2cccs2)n2ncnc2N3)cc1 (stereo unspecified) | 14 | 45* | 42* | 9 | 48 | 26 | 16
CCOC(=O)Cc1csc(NC(=O)CN2CCN(c3ccccc3)CC2)n1 | 3 | -8 | 5 | 7 | 5 | . | .
S=C(NCCCc1ccccc1)Nc1ccccc1Cl | . | 52* | 49* | 11 | 30 | 38* | 41*
O=C(Nc1cccc2ccccc12)c1nn(C23CC4CC(CC(C4)C2)C3)cc1[N+](=O)[O-] | 10 | 41* | 40* | 12 | 48 | 32* | 14
COc1ccccc1CNC(=O)C1CC2Cn3c(nc4cc(Cl)c(Cl)cc43)C2N1C (stereo unspecified) | . | -14 | 30 | 24 | -1 | . | .
CCOc1cccc2sc(N(CCN(CC)CC)C(=O)c3ccc(S(=O)(=O)N4CCCCC4)cc3)nc12 | 12 | -11 | 48* | 9 | 2 | 22 | .
Nc1c(C(=O)c2ccc(Br)s2)oc2ccccc12 | 25 | 43* | 47* | -17 | 31 | 35* | 42*
CCc1c(C)c2c(C)nn(-c3ccccc3)c2oc1=O | -95 | 42* | 55* | 12 | -1 | 54* | 21
O=C(O)c1ccc2c(=O)[nH]c(CN3CCOCC3)nc2c1 | 7 | 5 | -7 | 1 | -8 | . | .
Cc1cccc(NC(=O)c2ccc([N+](=O)[O-])s2)c1C | 19 | 61* | 66* | -2 | 16 | 55* | 53*
